# Source: PubChem BioAssay
# Inconclusive results are not listed. Active and inactive are the calls of the source.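 How the source made its calls, unless noted: active means normalized viability below 100% at a tested concentration; inactive means the rest.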
# Assays:
# [1] = growth inhibition of DIPG glioma cells, dose response, cell-based, SU-DIPG-XVII, MIPE5.0, CellTiter-Glo, qHTS (AID 1347060; cut-off not given, nearly all actives have AC50 up to about 26 µM;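 further: cells exposed to compound for 48 hours before viability readout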); conditions: SU-DIPG-XVII viability, CellTiter-Glo ATP luminescence
# [2] = growth inhibition of DIPG glioma cells, dose response, cell-based, JHH-DIPG-1, MIPE4.0, CellTiter-Glo, qHTS (AID 1347062; cut-off not given, nearly all actives have AC50 up to about 27 µM;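 further: cells exposed to compound for two days before readout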); conditions: JHH-DIPG-1 viability, CellTiter-Glo ATP luminescence
# [3] = growth inhibition of DIPG glioma cells, dose response, cell-based, SU-DIPG-IV, MIPE4.0, CellTiter-Glo, qHTS (AID 1347063; cut-off not given, nearly all actives have AC50 up to about 30 µM;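 further: compound exposure lasted 48 hours before the viability readout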); conditions: SU-DIPG-IV viability, CellTiter-Glo ATP luminescence
# [4] = viability loss in pontine glioma line – cell-based, SU-DIPG-XXV, MIPE5.0, CellTiter-Glo, qHTS, dose response (AID 1347065; cut-off not given, nearly all actives have AC50 up to about 26 µM;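 further: cells exposed to compound for 48 hours before ATP readout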); conditions: CellTiter-Glo ATP luminescence
# [5] = SU-DIPG-VI glioma cell viability, MIPE4.0 library, CellTiter-Glo luminescence, qHTS (AID 1347066; cut-off not given, nearly all actives have AC50 up to about 30 µM;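 further: cells exposed to compound for 48 hours before readout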); conditions: CellTiter-Glo ATP luminescence
# [6] = JHH-DIPG-1 glioma cell viability, MIPE5.0 library, CellTiter-Glo luminescence, qHTS (AID 1347067; cut-off not given, nearly all actives have AC50 up to about 26 µM;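 further: cells exposed to compound for 48 hours before readout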); conditions: JHH-DIPG-1 glioma viability, CellTiter-Glo ATP luminescence
# [7] = SU-DIPG-XXV glioma cell viability, MIPE5.0 library, qHTS (AID 1347068; cut-off not given, nearly all actives have IC50 up to about 30 µM;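 further: cells exposed to compound for 48 hours before viability readout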)
# [8] = sensitizers of A549 cells to miR-34 induction, primary screen, imaging, A549 dox-inducible miR-34, nuclei and caspase counts (AID 1347080;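 active means compounds whose cell count with miR-34 switched on is under 0.7 times the count with it off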); conditions: A549 miR-34 inducible, Hoechst nuclei count, 48 h
# [9] = modifiers of HSF1 nuclear foci, imaging, Selleck Cancer Library (AID 1347162; in the data active means plate-normalised HSF1 focus index below about 0.46); conditions: human cells, at 10 µM; SSMD: measured here: HSF1 foci SSMD mean; cell count: measured here: cell number; plate-normalised HSF1 focus index: stronger effect = lower value
# [10] = survival rescue of mitochondrial mutant cells in low glucose, primary screen, MELAS cybrids, Rieske KO mouse fibroblasts, CellTiter-Glo (AID 1508586;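 active means mean z-score across replicates of 1.96 or higher in either the MELAS or the Rieske mutant cell line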;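 further: z relative to plate mean and SD of compound and empty wells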)
# [11] = ovarian cancer cell viability with rucaparib, profiling panel, oncology-focused library, rucaparib conditional (AID 1508598); conditions: patient-derived ovarian cancer cells, CellTiter-Glo viability, 144 h, stronger effect = lower value
# [12] = growth inhibition of DIPG glioma cells, dose response, cell-based, SU-DIPG-XIII, MIPE5.0, CellTiter-Glo, qHTS (AID 1347064; cut-off not given, nearly all actives have AC50 up to about 23 µM;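 further: cells exposed to compound for 48 hours before the viability read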); conditions: SU-DIPG-XIII viability, CellTiter-Glo ATP luminescence
# [13] = stronger effect = lower value, cell number ratio, induced over uninduced
# [14] = measured here: relative caspase fold change +Dox/-Dox
# [15] = measured here: total cells with miR-34 induction, stronger effect = lower value
# [16] = measured here: total cells without miR-34 induction
# [17] = MELAS cybrid survival, CellTiter-Glo 48 h, stronger effect = higher value
# [18] = Rieske KO mouse fibroblast survival, CellTiter-Glo 72 h
# [19] = at 0.000305 µM, OCI-C5x cells, with rucaparib 10 µM, 100% = cells with rucaparib alone
# [20] = at 0.000305 µM, OCI-C5x cells, without rucaparib
# [21] = at 0.000305 µM, OCI-P5x cells, with rucaparib 20 µM, 100% = cells with rucaparib alone
# [22] = at 0.000305 µM, OCI-P5x cells, without rucaparib
# [23] = at 0.00122 µM, OCI-C5x cells, with rucaparib 10 µM, 100% = cells with rucaparib alone
# [24] = at 0.00122 µM, OCI-C5x cells, without rucaparib
# [25] = at 0.00122 µM, OCI-P5x cells, with rucaparib 20 µM, 100% = cells with rucaparib alone
# [26] = at 0.00122 µM, OCI-P5x cells, without rucaparib
# [27] = at 0.00488 µM, OCI-C5x cells, with rucaparib 10 µM, 100% = cells with rucaparib alone
# [28] = at 0.00488 µM, OCI-C5x cells, without rucaparib
# [29] = at 0.00488 µM, OCI-P5x cells, with rucaparib 20 µM, 100% = cells with rucaparib alone
# [30] = at 0.00488 µM, OCI-P5x cells, without rucaparib
# [31] = at 0.0195 µM, OCI-C5x cells, with rucaparib 10 µM, 100% = cells with rucaparib alone
# [32] = at 0.0195 µM, OCI-C5x cells, without rucaparib
# [33] = at 0.0195 µM, OCI-P5x cells, with rucaparib 20 µM, 100% = cells with rucaparib alone
# [34] = at 0.0195 µM, OCI-P5x cells, without rucaparib
# [35] = at 0.0781 µM, OCI-C5x cells, with rucaparib 10 µM, 100% = cells with rucaparib alone
# [36] = at 0.0781 µM, OCI-C5x cells, without rucaparib
# [37] = at 0.0781 µM, OCI-P5x cells, with rucaparib 20 µM, 100% = cells with rucaparib alone
# [38] = at 0.0781 µM, OCI-P5x cells, without rucaparib
# [39] = at 0.313 µM, OCI-C5x cells, with rucaparib 10 µM, 100% = cells with rucaparib alone
# [40] = at 0.313 µM, OCI-C5x cells, without rucaparib
# [41] = at 0.313 µM, OCI-P5x cells, with rucaparib 20 µM, 100% = cells with rucaparib alone
# [42] = at 0.313 µM, OCI-P5x cells, without rucaparib
# [43] = at 1.25 µM, OCI-C5x cells, with rucaparib 10 µM, 100% = cells with rucaparib alone
# [44] = at 1.25 µM, OCI-C5x cells, without rucaparib
# [45] = at 1.25 µM, OCI-P5x cells, with rucaparib 20 µM, 100% = cells with rucaparib alone
# [46] = at 1.25 µM, OCI-P5x cells, without rucaparib
# [47] = at 5 µM, OCI-C5x cells, with rucaparib 10 µM, 100% = cells with rucaparib alone
# [48] = at 5 µM, OCI-C5x cells, without rucaparib
# [49] = at 5 µM, OCI-P5x cells, with rucaparib 20 µM, 100% = cells with rucaparib alone
# [50] = at 5 µM, OCI-P5x cells, without rucaparib
smiles,measurement,setting,value
O=C(NC1CCNCC1)c1[nH]ncc1NC(=O)c1c(Cl)cccc1Cl,AC50,[1],6.61 µM (active)
same,AC50,[2],0.418 µM (active)
same,AC50,[3],0.935 µM (active)
same,AC50,[4],7.42 µM (active)
same,outcome,[5],inactive
same,AC50,[6],1.86 µM (active)
same,IC50,[7],4.68 µM (active)
same,fold change,[8]; [13],1.06 (inactive)
same,fold change,[8]; [14],0.925
same,cell count,[8]; [15],1340
same,cell count,[8]; [16],1260
same,SSMD,[9],-4.94
same,cell count,[9],7300
same,plate-normalised HSF1 focus index,[9],0.823 (inactive)
same,z-score,[10]; [17],0.31 (inactive)
same,z-score,[10]; [18],-1.14
same,viability,[11]; [19],126% (inactive)
same,viability,[11]; [20],105% (inactive)
same,viability,[11]; [21],89.7% (active)
same,viability,[11]; [22],97.4% (active)
same,viability,[11]; [23],116% (inactive)
same,viability,[11]; [24],113% (inactive)
same,viability,[11]; [25],95.9% (active)
same,viability,[11]; [26],103% (inactive)
same,viability,[11]; [27],118% (inactive)
same,viability,[11]; [28],117% (inactive)
same,viability,[11]; [29],103% (inactive)
same,viability,[11]; [30],105% (inactive)
same,viability,[11]; [31],110% (inactive)
same,viability,[11]; [32],118% (inactive)
same,viability,[11]; [33],96.7% (active)
same,viability,[11]; [34],99% (active)
same,viability,[11]; [35],108% (inactive)
same,viability,[11]; [36],118% (inactive)
same,viability,[11]; [37],93.7% (active)
same,viability,[11]; [38],89.4% (active)
same,viability,[11]; [39],86.2% (active)
same,viability,[11]; [40],99.6% (active)
same,viability,[11]; [41],88% (active)
same,viability,[11]; [42],78.2% (active)
same,viability,[11]; [43],10.3% (active)
same,viability,[11]; [44],13.9% (active)
same,viability,[11]; [45],20.4% (active)
same,viability,[11]; [46],15.8% (active)
same,viability,[11]; [47],13% (active)
same,viability,[11]; [48],12.2% (active)
same,viability,[11]; [49],17.1% (active)
same,viability,[11]; [50],14% (active)
O=C(O)c1ccc2c(c1)nc(Nc1cccc(Cl)c1)c1ccncc12,AC50,[1],8.33 µM (active)
same,AC50,[2],16.6 µM (active)
same,AC50,[3],7.43 µM (active)
same,AC50,[4],4.68 µM (active)
same,AC50,[6],2.95 µM (active)
same,IC50,[7],7.42 µM (active)
same,fold change,[8]; [13],0.797 (inactive)
same,fold change,[8]; [14],0.974
same,cell count,[8]; [15],5180
same,cell count,[8]; [16],6500
same,SSMD,[9],0.462
same,cell count,[9],7390
same,plate-normalised HSF1 focus index,[9],1.02 (inactive)
same,z-score,[10]; [17],-0.486 (inactive)
same,z-score,[10]; [18],-0.116
same,viability,[11]; [19],103% (inactive)
same,viability,[11]; [20],125% (inactive)
same,viability,[11]; [21],103% (inactive)
same,viability,[11]; [22],105% (inactive)
same,viability,[11]; [23],119% (inactive)
same,viability,[11]; [24],130% (inactive)
same,viability,[11]; [25],98.4% (active)
same,viability,[11]; [26],111% (inactive)
same,viability,[11]; [27],106% (inactive)
same,viability,[11]; [28],118% (inactive)
same,viability,[11]; [29],94% (active)
same,viability,[11]; [30],104% (inactive)
same,viability,[11]; [31],98% (active)
same,viability,[11]; [32],126% (inactive)
same,viability,[11]; [33],96% (active)
same,viability,[11]; [34],115% (inactive)
same,viability,[11]; [35],99.7% (active)
same,viability,[11]; [36],116% (inactive)
same,viability,[11]; [37],98.9% (active)
same,viability,[11]; [38],110% (inactive)
same,viability,[11]; [39],96.1% (active)
same,viability,[11]; [40],115% (inactive)
same,viability,[11]; [41],94.3% (active)
same,viability,[11]; [42],107% (inactive)
same,viability,[11]; [43],68.3% (active)
same,viability,[11]; [44],91.5% (active)
same,viability,[11]; [45],74.7% (active)
same,viability,[11]; [46],89.4% (active)
same,viability,[11]; [47],43.6% (active)
same,viability,[11]; [48],88.1% (active)
same,viability,[11]; [49],33.3% (active)
same,viability,[11]; [50],35.6% (active)
O=C(c1ccc(/C=C/c2n[nH]c3ccccc23)cc1)N1CCNCC1,AC50,[1],5.9 µM (active)
same,AC50,[2],23.5 µM (active)
same,AC50,[12],8.33 µM (active)
same,AC50,[4],4.68 µM (active)
CC/C(=C(/c1ccc(O)cc1)c1ccc(OCCNC)cc1)c1ccccc1,AC50,[1],2.63 µM (active)
same,AC50,[2],23.5 µM (active)
same,AC50,[12],9.34 µM (active)
same,AC50,[4],3.32 µM (active)
same,AC50,[5],26.4 µM (active)
C#Cc1cccc(Nc2ncnc3cc(OCCOC)c(OCCO)cc23)c1,AC50,[1],11.8 µM (active)
same,AC50,[2],6.62 µM (active)
same,AC50,[3],2.96 µM (active)
same,AC50,[4],7.42 µM (active)
same,outcome,[5],inactive
same,AC50,[6],2.63 µM (active)
same,fold change,[8]; [13],0.787 (inactive)
same,fold change,[8]; [14],0.554
same,cell count,[8]; [15],2660
same,cell count,[8]; [16],3380
same,z-score,[10]; [17],-0.467 (inactive)
same,z-score,[10]; [18],-0.287
same,viability,[11]; [19],118% (inactive)
same,viability,[11]; [20],140% (inactive)
same,viability,[11]; [21],109% (inactive)
same,viability,[11]; [22],119% (inactive)
same,viability,[11]; [23],113% (inactive)
same,viability,[11]; [24],143% (inactive)
same,viability,[11]; [25],109% (inactive)
same,viability,[11]; [26],114% (inactive)
same,viability,[11]; [27],119% (inactive)
same,viability,[11]; [28],127% (inactive)
same,viability,[11]; [29],106% (inactive)
same,viability,[11]; [30],109% (inactive)
same,viability,[11]; [31],108% (inactive)
same,viability,[11]; [32],120% (inactive)
same,viability,[11]; [33],103% (inactive)
same,viability,[11]; [34],107% (inactive)
same,viability,[11]; [35],113% (inactive)
same,viability,[11]; [36],129% (inactive)
same,viability,[11]; [37],96.3% (active)
same,viability,[11]; [38],106% (inactive)
same,viability,[11]; [39],100% (active)
same,viability,[11]; [40],102% (inactive)
same,viability,[11]; [41],97.1% (active)
same,viability,[11]; [42],100% (inactive)
same,viability,[11]; [43],78.3% (active)
same,viability,[11]; [44],95.1% (active)
same,viability,[11]; [45],85.9% (active)
same,viability,[11]; [46],93.4% (active)
same,viability,[11]; [47],54.8% (active)
same,viability,[11]; [48],52.7% (active)
same,viability,[11]; [49],68.7% (active)
same,viability,[11]; [50],64.5% (active)
